Cruzain inh noDet = qHTS Assay for Promiscuous and Specific Inhibitors of Cruzain (without detergent). Potency, µM, inactives show max response, negative = inhibition, most hits filed as inhibitors. AID 1476, 2009. purified cruzain, Z-FR-AMC fluorescence, no detergent. 200,000 compounds, 2.3% hits. Cruzipain (Trypanosoma cruzi), P25779;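 also: plate controls were enzyme without inhibitor for no effect and buffer without enzyme for full effect; nearly all actives have a fitted effect of over 40% in size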
Target sequence (P25779 123-467 limits assumed): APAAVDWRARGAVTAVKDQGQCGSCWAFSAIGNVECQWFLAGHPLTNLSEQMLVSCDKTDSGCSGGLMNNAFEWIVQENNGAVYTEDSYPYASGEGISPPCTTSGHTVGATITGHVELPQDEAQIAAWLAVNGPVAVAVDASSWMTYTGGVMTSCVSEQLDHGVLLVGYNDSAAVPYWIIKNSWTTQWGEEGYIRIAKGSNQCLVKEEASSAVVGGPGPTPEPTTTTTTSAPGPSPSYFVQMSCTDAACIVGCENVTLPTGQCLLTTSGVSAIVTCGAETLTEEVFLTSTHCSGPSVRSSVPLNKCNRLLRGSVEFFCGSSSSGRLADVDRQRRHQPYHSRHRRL
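Detergent-free condition (0.00005% Triton X-100) in acetate buffer pH 5.5 with DTT. 1.5 nM enzyme and compound were pre-mixed 15 min, then 2 uM Z-FR-AMC substrate added; reaction progress from fluorescence change between first and third reads (60 s).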
Cruzain Triton = qHTS Assay for Promiscuous and Specific Inhibitors of Cruzain (with detergent). Cruzipain (Trypanosoma cruzi), P25779. purified cruzain, Z-FR-AMC fluorescence, 0.01% Triton. 200,000 compounds, 0.43% hits. Potency, µM, for the others: max response, negative = inhibition, actives largely listed as inhibitors. AID 1478, 2009;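 also: plate controls were neutral wells for no effect and buffer without enzyme for full effect; nearly all actives have a fitted effect of over 40% in size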
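Cysteine protease activity tested under reducing, mildly acidic conditions (100 mM sodium acetate pH 5.5, 5 mM DTT) plus 0.01% Triton X-100. Cruzain 1.5 nM; substrate Z-FR-AMC 2 uM; 15 min compound preincubation at room temperature.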
Starred values were filed as active, the others as inactive; ? = inconclusive; ! = not confirmed by another sample. Most compounds without a hit are left out; they make up all but 2.4% or so of the library. Calls follow the shape of the dose curve; as a rule, active = well fitted curve in the direction sought with a large enough effect; inconclusive = small, poorly fitted or top-dose-only effect, or another doubt; inactive = no such curve, though single readings can be large; an effect the other way counts as inactive or inconclusive. Potency is read from the fitted curve at half-maximal effect.

SMILES	Cruzain inh noDet	Cruzain Triton
CCc1ccc(NC(=O)c2ccc(F)c(S(=O)(=O)N3CCc4ccccc4C3)c2)cc1	?	1%
COc1ccc(S(=O)(=O)N(CC(=O)Nc2ccc(C)cc2)c2ccc(C)cc2)cc1OC	-3%	1%
Cc1cc(Br)ccc1NC(=O)c1sc2ncn(Cc3ccccc3Cl)c(=O)c2c1C	0%	2%
Cc1ccc(-c2nnc(SCC(=O)n3c4c(c5ccccc53)CCCC4)o2)cc1	-18%	1%
O=C(COC(=O)CNC(=O)c1ccccc1)Nc1ccc(Cl)cc1C(F)(F)F	13µM*	16µM*
Oc1c(C=C2N=c3ccccc3=N2)sc(=S)n1C1CCCC1	20µM*	-5%
COc1cc(C2C(C#N)=C(N)Oc3c2ccc2ccccc32)ccc1OCC(=O)Nc1cccc(C)c1 (configuration not stated)	7.9µM*	-2%
CCc1ccccc1NC(=O)CSc1nccn1C	-4%	0%
COC(=O)[C@H](Cc1ccccc1)NC(=O)O[C@H]1C(=O)c2cc(OC)ccc2O[C@@H]1c1ccc(OC)c(Br)c1	?	-3%
Cc1ccc(-c2nnc(SCC(=O)NC3CCCC3)nc2-c2ccc(C)cc2)cc1	13µM*	?
COc1cc(NC(=S)NC(=O)c2ccc(C(C)(C)C)cc2)ccc1NC(=O)c1cccs1	13µM*	3%
Clc1cccc(-c2cc3nc4c(c(N5CCNCC5)n3n2)CCCC4)c1	25µM*	-5%
O=[N+]([O-])c1ccc(N2CCN(S(=O)(=O)c3ccccc3[N+](=O)[O-])CC2)cc1N1CCc2ccccc2C1	6.3µM*	-4%
CC1CCN(S(=O)(=O)c2ccc3c(ccc(=O)n3CC(=O)Nc3cccc(F)c3)c2)CC1	-2%	-2%
Cc1ccc(-c2nnc(SCC(=O)Nc3ccc4c(c3)oc3ccccc34)n2C)c(Cl)c1	?	-4%
COc1ccc(NS(=O)(=O)c2ccc(I)cc2)cc1N1CCN(C)CC1	2%	0%
COc1ccc(N(C(=O)c2cc(OC)c(OC)c(OC)c2)S(=O)(=O)c2ccc(C)cc2)cc1	?	-1%
Cc1ccc(S(=O)(=O)N2CCN(CC(=O)NC3CCCc4ccccc43)CC2)cc1C (configuration not stated)	?	1%
CCOc1ccc(C(=O)N2CCC(c3ccncc3)CC2)cc1	-8%	4%
CCOC(=O)c1ccc(NC(=O)Nc2c[nH]c(=O)[nH]c2=O)cc1	8%	2%
CCC(=O)CCC(=O)c1ccc2ccccc2c1	-7%	-4%
CC1CCN(c2oc(Cc3cccc4ccccc34)nc2C#N)CC1	-3%	2%
CCc1ccc(OCCSc2nc(-c3cccc(C)c3)nc3cc(=O)[nH]n23)cc1	-8%	2%
COc1ccc(OC)c(Nc2nc(-c3cccs3)cs2)c1	?	-3%
COc1ccc(OC)c(NC(=O)c2c(N3CCCC3=O)c3cc(OC)ccc3n2C)c1	?	-9%
SMILES	Cruzain inh noDet	Cruzain Triton
CCOC(=O)c1ccc(S(=O)(=O)NCC(c2ccc(N(C)C)cc2)c2c[nH]c3ccccc23)cc1 (configuration not stated)	?	-4%
CCCCn1cc(S(=O)(=O)c2ccc(OC)cc2)c(=O)c2cc(F)c(F)cc21	8%	-1%
Cc1ccc(S(=O)(=O)CC(=O)Nc2sc3c(c2C#N)CCCCC3)cc1	-10%	-3%
CCOC(=O)c1sc(NC(=O)CSc2nc3c(c(-c4ccc(OC)cc4)c2C#N)CCCC3)c(C#N)c1C	3.2µM*	10%
CC1=C(c2ccc(C)c(C)c2)S(=O)(=O)N(Cc2ccc(C(=O)NCc3ccccc3F)cc2)C1=O	25µM*	-3%
CCn1c(C)c(C)c2cc(C(=O)Nc3cccc(Cl)c3)ccc21	?	-6%
Cc1ccc(-c2nnc(Nc3ccc(Cl)c(Cl)c3)c3ccccc23)cc1S(=O)(=O)N(C)C	6.3µM*	-3%
COc1ccc(CCNc2nc(-c3sc(N)nc3C)cs2)cc1OC	10µM*	14µM*
Cc1cc(C)cc(-n2c(SCC(=O)N3CCCCC3)nc3c([nH]c4ccccc43)c2=O)c1	7%	1%
CN(C)c1ccc(C(CNC(=O)c2ccccc2Br)c2c[nH]c3ccccc23)cc1 (configuration not stated)	25µM*	-3%
CCCCc1cc(=O)oc2cc(OCc3nn[nH]n3)c(Cl)cc12	2%	-8%
COc1cccc(-n2ccnc2SCC(=O)Nc2nc3ccc(C)cc3s2)c1	?	0%
CN1CCN(S(=O)(=O)c2cccc(C(=O)Nc3sc4c(c3C(N)=O)CCCC4)c2)CC1	13µM*	?
CCCCc1c(O)nc(SCC(=O)Nc2ccc3c(c2)CCC3)[nH]c1=O	20µM*	-17%
O=C(c1ccc(Cl)cc1)[C@@H]1[C@@H]2C(=O)N(c3cccc4ccccc34)C(=O)[C@@H]2C2c3ccccc3C=NN21 (some centres not stated)	25µM*	0%
O=S(=O)(Nc1nc2ccccc2nc1Nc1ccccc1Br)c1ccccc1	6%	2%
CCOc1ccc(-c2nnc(SCC(=O)Nc3ccc(C)cc3Cl)o2)cc1	?	28µM*
CCc1ccc(NC(=O)N(Cc2ccco2)C(C)c2cccs2)cc1 (configuration not stated)	1%	2%
CCOC(=O)c1sc(-c2ccc(Br)cc2)cc1N	-2%	-6%
O=C(Nc1ccc(Cl)cc1Cl)c1ccc(-c2ccccc2)cc1	25µM*	0%
COC(=O)c1ccc(C23CC4(C2)[C@H](CN(Cc2ccc(-c5ccccc5)cc2)[C@@H]4c2ccccc2)C3c2ccc(Cl)nc2)cc1 (some centres not stated)	16µM*	3%
CC1CN(C(=O)Nc2ccc(C(=O)NCCc3ccccc3Cl)cc2)c2ccccc2S1 (configuration not stated)	-9%	-4%
Cc1cc(NC(=O)CCN2C(=O)C3C4CCC(C4)C3C2=O)c(C)cc1Br (configuration not stated)	1%	0%
C[C@H]1C2C=C[C@H]1[C@@H](C(=O)O)[C@@H]2c1c2ccc(=O)c(O)c-2oc2c(O)c(O)ccc12	16%	-19%
Cc1ccc(C)c(NC(=O)c2cc(S(=O)(=O)N3CCc4ccccc4C3)ccc2F)c1	-3%	2%
SMILES	Cruzain inh noDet	Cruzain Triton
O=C(Nc1nnc(-c2ccccc2SCc2ccccc2F)s1)Nc1ccccc1F	3.2µM*	2%
COC(=O)c1c(NC(=O)CSc2nnnn2-c2ccccc2)sc2c1CCC(C(C)(C)C)C2 (configuration not stated)	6.3µM*	-2%
Fc1cnc(N2CCc3ccccc32)nc1N1CCc2ccccc21	3.2µM*	7%
Nc1ccccc1S(N)(=O)=O	1%	-5%
O=C(NCCc1ccc(Cl)cc1)c1ccc2c(c1)N(Cc1ccccc1F)C(=O)c1ccccc1S2(=O)=O	?	1%
O=C(Cn1nnnc1-c1ccccc1F)Nc1ccc(OC(F)(F)F)cc1	-29%	-6%
N#C/C(=C\c1ccc(OC(=O)c2ccc(Br)s2)cc1)c1nc2ccccc2[nH]1	5µM*	-4%
Cc1ccc(-n2c3nc(=O)n(C)c(=O)c-3cc3ccccc32)c(C)c1	-10%	8%
C=C(C)Cn1c(=O)c2c(nc3n2CCN3c2ccc(F)cc2)n(C)c1=O	6%	-4%
COc1ccc(-c2noc(CSc3nc4ccccc4c(=O)n3-c3ccc(C)cc3)n2)cc1	16µM*	5%
O=C(/C=C\NCC(=O)c1ccccc1)c1ccc(F)cc1	-23%	-15%
Cc1cc(=O)n2nc(N3CCC(C(=O)Nc4ccc(Br)cc4F)CC3)sc2n1	-1%	-5%
CCOc1ccc(CNC(=O)c2ccc(-c3nc(CS(=O)(=O)c4ccccc4)c(C)o3)cc2)cc1	?	-2%
